Data reported in PubChem BioAssay AID368 (University of Pittsburgh Molecular Library Screening Center, 2006).
Among all 65,000 compounds or so, about 85 (0.1%) were called active. Cut-off read from the data, not from the text of the source: active = inhibition above about 50%; inactive = the rest. The sample as a whole holds a higher share of actives than the screen did.

biological target: M-phase inducer phosphatase 2 (Homo sapiens) (UniProt P30305); assay: inhibitors of Cdc25B phosphatase catalytic domain, primary screen, biochemical, OMFP fluorescence (AID 368); conditions: recombinant Cdc25B, OMFP fluorescence Ex485/Em525; hits give high values;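 compounds tested at 10 µM final in the well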
Sequence (P30305 whole entry, looked up, the tested form may be a part): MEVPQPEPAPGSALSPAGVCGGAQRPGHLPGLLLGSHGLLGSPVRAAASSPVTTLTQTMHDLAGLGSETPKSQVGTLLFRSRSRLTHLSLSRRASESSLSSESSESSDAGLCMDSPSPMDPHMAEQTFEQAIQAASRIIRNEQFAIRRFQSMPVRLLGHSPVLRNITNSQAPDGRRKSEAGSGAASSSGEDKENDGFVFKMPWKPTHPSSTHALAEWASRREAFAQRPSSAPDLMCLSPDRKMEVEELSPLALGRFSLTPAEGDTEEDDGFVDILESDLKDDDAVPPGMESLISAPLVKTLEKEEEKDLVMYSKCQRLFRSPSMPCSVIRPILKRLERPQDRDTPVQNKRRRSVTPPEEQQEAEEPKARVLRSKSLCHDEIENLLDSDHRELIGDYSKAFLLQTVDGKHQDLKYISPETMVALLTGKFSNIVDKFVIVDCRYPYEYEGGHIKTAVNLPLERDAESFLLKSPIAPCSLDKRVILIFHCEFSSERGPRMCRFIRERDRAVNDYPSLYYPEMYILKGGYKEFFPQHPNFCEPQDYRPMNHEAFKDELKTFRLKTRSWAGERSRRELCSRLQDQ

inhibition, active:
CCOC(=O)N1CCN(CC(=O)c2c(C)[nH]c3ccccc23)CC1 60%

inhibition, inactive:
COc1ccc(C(=O)N2CCC(C(=O)Nc3cccc(C)c3)CC2)cc1OC -5.03%, O=C(NC1=NCCS1)c1ccc(Cl)s1 1.03%, CCCc1nc(N)nc2c1C(=O)CC(C)(C)C2 -1.09%, CCn1cc(C(=O)NCC2COc3ccccc3O2)c2cc(OC)c(OC)cc2c1=O (stereo not drawn) -8.97%, O=C1c2ccccc2C(=O)N1CCc1nn[nH]n1 2.01%, Cn1c(=O)c2c(nc(SCC(=O)Nc3ccccc3N3CCCCC3)n2C)n(C)c1=O -12.6%, NS(=O)(=O)c1ccc(NS(=O)(=O)/C=C/c2ccccc2)cc1 4.88%, CC(NC(=O)Nc1ccccc1)c1ccccc1 (stereo not drawn) -11.4%, O=C(CN1C(=O)C2C3C=CC(C3)C2C1=O)NCC1COc2ccccc2O1 (stereo not drawn) -2.93%, CCOC(=O)c1ccn(-c2nc(-c3ccco3)cc(C(F)(F)F)n2)n1 -12.2%, CC1CCCCC1NC(=O)CSc1nnc(N)s1 (stereo not drawn) -11.7%, c1ccc(CSc2nnc(-c3ccco3)n2Cc2ccccc2)cc1 -11.9%, Cc1occc1C(=O)Nc1cccc(Cn2cccn2)c1 -8.98%, COc1ccc(C(=O)c2oc3ccc(Br)cc3c2NC(C)=O)cc1 1.8%, CCN(CCCCOC(=O)c1ccc(OC)c(OC)c1)C(C)Cc1ccc(OC)cc1 (stereo not drawn) -19.9%, COc1ccc(S(=O)(=O)N(CCCN2CCCC2=O)Cc2cc3c(C)ccc(C)c3[nH]c2=O)cc1 4.58%, Cc1ccc(C(c2nnnn2CS(=O)(=O)c2ccc(C)cc2)N2CCC(C(N)=O)CC2)cc1 (stereo not drawn) -6.28%, Cc1ccc(C)c(N(CC(=O)NCc2ccco2)C(=O)CCC(=O)Nc2ccccn2)c1 0.139%, CC(C)Cc1cc(C(=O)NCCc2ccccc2)no1 -7.12%, Cc1csc(NC(=O)NC2(C(F)(F)F)Oc3ccccc3O2)n1 -7.31%, CCN1C(=O)C(C(=O)NC(C)c2ccccc2)C2CC1(C)Oc1ccccc12 (stereo not drawn) -6.65%, CC(=O)c1cc2c(cc1N)OCO2 5.42%, CC1Cc2ccccc2N1C(=O)Cn1cnc2ccccc2c1=O (stereo not drawn) -1.71%, CC(C)(C)Oc1ncc(Br)c(OC(C)(C)C)n1 -14.4%, CCCC(=O)Nc1ccc(C(=O)NCCCn2ccnc2)cc1 2.06%, c1ccc2c(NCC3CCCO3)nc(-c3ccncc3)nc2c1 (stereo not drawn) 1.5%, Cc1ncc(CC(=O)n2cc(C(=O)c3cc(Cl)ccc3O)cn2)s1 -7.5%, CCCN1CCN(CCCNC(=O)CN2C(=O)COc3ccccc32)CC1 -2.33%, COc1ccc(CCNC(=O)c2cc(-c3ccc4c(c3)OCO4)on2)cc1OC -4.69%, COc1ccc(N2C(=O)CN=C2Nc2cccc(C)c2C)cc1OC -17.1%, O=C(Nc1cccc(C(=O)N2CCCC2)c1)c1ccccc1 -4.63%, O=C(NC1(C(F)(F)F)N=C2SCCN2C1=O)c1ccco1 (stereo not drawn) 0.794%, O=C(C1=C(O)C(=O)N(Cc2ccccc2)C1c1cccnc1)c1ccco1 (stereo not drawn) -7.28%, CC1CCCC(C)N1C(=O)CN1CCN(c2nc(-c3ccc(F)cc3)cs2)CC1 (stereo not drawn) -8.69%, Cc1ccc(CNC(=O)CN2CCN(Cc3ccc(Cl)cc3)C2=O)cc1 1.98%, O=C(COc1cccc(-n2cnnn2)c1)NCCC1=CCCCC1 -1.12%, CCOc1ccc(CCNC(=O)C(CC)n2nc(C)n3c(cc4sccc43)c2=O)cc1OCC (stereo not drawn) -12.3%, C=CCNC(=O)C1CC=CCC1C(=O)O (stereo not drawn) -12.3%, CCOC(=O)c1c(NC(=O)c2cccs2)sc(C)c1C -1.19%, CC(=O)N1CCC(C(=O)Nc2nc(-c3ccccc3)ns2)CC1 -5.67%, C=CCNc1nnc(SCC(=O)N2CCCCC2)c2ccccc12 -10.6%, O=c1c(F)cn(C2CCCO2)c(=O)n1Cc1ccccc1Cl (stereo not drawn) 1.39%, COc1ccccc1NC(=O)CSc1nnc(Cn2nnc(-c3ccccc3)n2)n1-c1ccccc1 -10.9%, Cc1cc(Cl)c(S(=O)(=O)NCc2cccnc2)cc1OCC(N)=O -3.27%, O=C(O)CSC(NC(=O)c1cccnc1)(C(F)(F)F)C(F)(F)F -2.28%, O=c1c2ccccc2oc2nc3n(c(=O)c12)CCCS3 -1.25%, Cc1ccc2c(C(=O)CN3CCCC3)c(C)[nH]c2c1 -0.2%
